One assay deals with S100P. In words: pooled miR-30 sensor sort-seq; sequence = guide strand. As to conditions: shRNA.
With TTGAGCAATTTATCCACGGCAT, the sensor-assay potency score (higher = more potent) was -0.537.

TGTCTTTTCCACTCTGCAGGAA returned a sensor-assay potency score (higher = more potent) of -0.419.

For GAACTCACTGAAGTCCACCTGG, the sensor-assay potency score (higher = more potent) is -0.698.

With TTCCACTCTGCAGGAAGCCTGG, the sensor-assay potency score (higher = more potent) was -1.03.

In the case of TAATCAGAGGTACATGAGCAGG, the sensor-assay potency score (higher = more potent) was -1.43.

In another assay the target is SACS. Described as above. As to conditions: shRNA.
For ATAACTTTGCAACTCGTCCTTC, the sensor-assay potency score (higher = more potent) came to 0.248.

Consider TTTCTGACAGCTGAACTCCTAC, for which the sensor-assay potency score (higher = more potent) is -0.234.

TTTCACAATAACATGTCTCATG: the sensor-assay potency score (higher = more potent) is -0.427.

TTTTAGATTAGTCTGCTGCAGA had a sensor-assay potency score (higher = more potent) of -0.586.

The sequence TTTCCAACCATCTTCTACCATC had a sensor-assay potency score (higher = more potent) of -0.995.

TTCATAAACAAGTCTTTGCGGG came in with a sensor-assay potency score (higher = more potent) of -0.207.

In turn, TTTTCTGTGACAACTCATCTGA displayed a sensor-assay potency score (higher = more potent) of 0.17.

Turning to TTGACTTTACCAATCTACCATC, the sensor-assay potency score (higher = more potent) is -1.12.

TAAAATATCATCTTTTGCCATA displayed a sensor-assay potency score (higher = more potent) of -0.814.

In turn, TAGAGTATCAACAACAATGTCA had a sensor-assay potency score (higher = more potent) of 0.305.

TTTGAGAGTAAGTCTGTCCGGC displayed a sensor-assay potency score (higher = more potent) of 0.448.

For a further assay, the target named is SAMD10. Described as above. As to conditions: shRNA.
TGCTTCTTGAGCCACTTGCAGA yielded a sensor-assay potency score (higher = more potent) of -1.33.

In the case of TTACTTCTCATGAATAGAGGGG, the sensor-assay potency score (higher = more potent) worked out at 0.161.

TAGTGGTCAGAGTACAGCCGGC returned a sensor-assay potency score (higher = more potent) of -1.02.

The sequence ATAGTGGTCAGAGTACAGCCGG had a sensor-assay potency score (higher = more potent) of -1.22.

Regarding TAAATAAACAGACTCCCTGGGA, the sensor-assay potency score (higher = more potent) is -0.205.

TGCAGGAGCTTGATTGGCCTGC had a sensor-assay potency score (higher = more potent) of -1.14.

Turning to TAGACGAGGTAGTTGTGGGGAC, the sensor-assay potency score (higher = more potent) is -0.47.

On to ATGCTCTCAGCTGACACCGTGT, for which the sensor-assay potency score (higher = more potent) was -1.22.

For TAAATAATGATGAAAGTGCTTG, the sensor-assay potency score (higher = more potent) is -0.363.

Sequence TTGTGCCACATTTTGTCTCTGG registered a sensor-assay potency score (higher = more potent) of -0.0935.

Sequence TTGTGGGGACAGTGCTTCTTGA yielded a sensor-assay potency score (higher = more potent) of -1.41.

TATGGTACAGGCCATAGTGGTC displayed a sensor-assay potency score (higher = more potent) of -1.37.

For a further assay, the target named is SAMD3. The description is as above. The conditions noted are these: shRNA.
In turn, TTCTCCACCAACCAACTGCAGA came in with a sensor-assay potency score (higher = more potent) of -1.35.

As for TTAACTTCCAACACAGGTGTGG, the sensor-assay potency score (higher = more potent) was 0.183.

Sequence TGTAACACAGTCGTCCACCTTT displayed a sensor-assay potency score (higher = more potent) of -0.369.

Consider TTTTTCTCCACCAACCAACTGC, for which the sensor-assay potency score (higher = more potent) was -0.0677.

With TTCAACATGTCTTCATCTGTGT, the sensor-assay potency score (higher = more potent) amounted to 0.839.

With TAAAACATAGGACTTCGTCCAC, the sensor-assay potency score (higher = more potent) worked out at 0.0328.

As for TAAATCCATCAGAACAGCCTGG, the sensor-assay potency score (higher = more potent) is -0.235.

In turn, TTGAAATCTATGAACTAGCTCT had a sensor-assay potency score (higher = more potent) of 0.87.

As to TTGCTCATCATCTTCTATGGGT, the sensor-assay potency score (higher = more potent) amounted to 0.349.

TTCTGCTCTGCTAACATGCATT registered a sensor-assay potency score (higher = more potent) of -1.16.

Sequence TTGTTTCACATTTCTTCTCTGT showed a sensor-assay potency score (higher = more potent) of 0.377.

The record behind these values is the OligoGym collection.
Also: reference of the scale not given here.
